Non-standard residues stand in square brackets, D forms with d. Residues, ends and D or L forms follow the SMILES beside them. *: point of attachment. Sta = CC(C)C[C@H](N)[C@@H](O)CC(=O)O; Isovaleryl = CC(C)CC(=O)*

A short description of the assay: High-throughput drug toxicity screening in the BPDCN cell line Cal-1 (AID 1224825). To be noted: Cal-1 BPDCN cell viability, qHTS; at 45.8 µM (top of the series) unless noted. An excerpt:
Blastic plasmacytoid dendritic cell neoplasm (BPDCN) is a rare, aggressive and largely incurable hematologic malignancy originating from plasmacytoid dendritic cells (pDCs). Although an initial response to chemotherapy is common, BPDCN prognosis is extremely poor and most patients relapse with drug-resistant disease leading to a median overall survival of ~1 year after diagnosis. To explore novel potential therapeutic strategies in BPDCN, we performed a high-throughput drug toxicity screening in BPDCN cell liens, using of a library of 1,912 small molecules, enriched for compounds that are either approved or in early stages of development for cancer therapy.
A total of 500 exponentially growing Cal-1 cells were seeded per well in 5 uL of media (RPMI + Glutamine, without phenol red plus10% FBS and 1X Pen/Strep) into 1536-well solid white high base tissue culture treated Greiner One Bio Plates (789173-F), using a multidrop combi dispenser and a small sterile cassette. Compounds and controls totaling 23nL per well (negative control DMSO and positive control 9.2 uM Bortezomib-final) were immediately added to the plates using a 1536 head pin tool from Kalypsys. The plates were then covered with stainless steel gasket lids from Kalypsys and incubated for 48 hours at 37C under 95% relative humidity with 5% CO2. After 48 hours, the plates were removed and allowed to reach room temperature before 3 uL of Cell Titer Glo reagent (Promega) were added using an Aurora Flying Reagent Dispenser Bioraptor. The plates were then spun at 1000 rpms to remove bubbles and incubated for 15 minutes at room temperature before reading on a ViewLux using a luminescent filter with a 10 second exposure. The relative luciferase units were used to calculated percent activity using DMSO as 100% and Bortezomib as 0%.
(Quantitative high-throughput screening tests each substance at several concentrations.)
With `Cc1cc(O)c2c(c1)C(=O)c1cc(O)cc(O)c1C2=O`, the viability (% of control) was determined as 109%. Regarding `CC1(C)NC(=O)N(c2ccc([N+](=O)[O-])c(C(F)(F)F)c2)C1=O`, the viability (% of control) worked out at 105%.

In the case of `Cc1nc2n(c(=O)c1CCN1CCC(c3noc4cc(F)ccc34)CC1)CCCC2`, the viability (% of control) was 103%.

On to `O=C(O)c1cc(=O)c2c(OCC(O)COc3cccc4oc(C(=O)O)cc(=O)c34)cccc2o1`, for which the viability (% of control) amounted to 115%. Next, `CC(=O)NC[C@H]1CN(c2ccc(N3CCOCC3)c(F)c2)C(=O)O1`: 105%.

`COc1ccc(C2(C#N)CCC(C(=O)O)CC2)cc1OC1CCCC1` (stereo not given): the viability (% of control) came out at 87.2%. Next, `CN1C(C(=O)Nc2ccccn2)=C(O)c2sccc2S1(=O)=O`: 90.4%; `Nc1ncn([C@H]2C[C@H](O)[C@@H](CO)O2)c(=O)n1`: 47.1%. With `COCCCN1CCC(NC(=O)c2cc(Cl)c(N)c3c2OCC3)CC1`, the viability (% of control) amounted to 76.6%.

Turning to `Cc1c(OCC(F)(F)F)ccnc1CS(=O)c1nc2ccccc2[nH]1` (stereo not given), the viability (% of control) is 100%.

In the case of `CN1CCC(=C2c3ccccc3CCc3sccc32)CC1`, the viability (% of control) came to 69%. In the case of `CCCOc1ccc2nc(NC(=O)OC)[nH]c2c1` it was 14.2%; in that of `CC1(C)CCC(C)(C)c2cc(NC(=O)c3ccc(C(=O)O)cc3)ccc21`, 66%; in that of `O=c1c(O)c(-c2ccc(O)cc2O)oc2cc(O)cc(O)c12`, 84.9%. Next, `O=C(NCCO[N+](=O)[O-])c1cccnc1`: 117%; `Cc1nc(-c2ccc(OCC(C)C)c(C#N)c2)sc1C(=O)O`: 105%. As for `COCCCOc1ccnc(CS(=O)c2nc3ccccc3[nH]2)c1C` (stereo not given), the viability (% of control) came to 104%. Next, `CCCCc1ccc2nc(NC(=O)OC)[nH]c2c1`: 13.4%; `NC(=O)Cc1cccc(C(=O)c2ccccc2)c1N`: 114%. As to `CN(c1nccc(=O)[nH]1)C1CCN(c2nc3ccccc3n2Cc2ccc(F)cc2)CC1`, the viability (% of control) is 108%. In the case of `NNc1nncc2ccccc12` it was 104%; in that of `C[C@]12CCC(=O)C=C1CC[C@@H]1[C@H]2[C@@H](O)C[C@@]2(C)[C@H]1CC[C@]2(O)C(=O)CO`, 71.5%; in that of `C[Se]CCC(N)C(=O)O` (stereo not given), 109% [at 92.2 µM]. Next, `N[C@@H](Cc1cc(I)c(Oc2cc(I)c(O)c(I)c2)c(I)c1)C(=O)O`: 123%. `CC(S)C(=O)NCC(=O)O` (stereo not given): the viability (% of control) was determined as 100%. In the case of `CN(C)c1ccc(O)c2c1C[C@H]1C[C@H]3[C@H](N(C)C)C(=O)C(C(N)=O)=C(O)[C@@]3(O)C(=O)C1=C2O` it was 80%. In the case of `C=CCc1cc(OC)c(O)c(C(=O)NCCO)c1` it was 128%; in that of `CC1Cc2ccccc2N1NC(=O)c1ccc(Cl)c(S(N)(=O)=O)c1` (stereo not given), 104%. In the case of `Clc1ccc(C(Cn2ccnc2)OCc2c(Cl)cccc2Cl)c(Cl)c1` (stereo not given) it was 63.4%. As to `COC1=C(OC)C(=O)C(CCCCCCCCCCO)=C(C)C1=O`, the viability (% of control) amounted to 24.2%. Regarding `Cc1cccc(C)c1OCC(=O)N[C@@H](Cc1ccccc1)[C@@H](O)C[C@H](Cc1ccccc1)NC(=O)[C@H](C(C)C)N1CCCNC1=O`, the viability (% of control) amounted to 91.4%.

For the molecule `CCC[C@@H]1C[C@@H](C(=O)N[C@@H]([C@H]2O[C@H](SC)[C@H](O)[C@@H](O)[C@H]2O)[C@@H](C)O)N(C)C1`, the viability (% of control) is 114%. For `COc1cc(C(C)=O)ccc1OCCCN1CCC(c2noc3cc(F)ccc23)CC1`, the viability (% of control) is 52.5%. In the case of `Cc1ccc(C)c(OCCCC(C)(C)C(=O)O)c1` it was 51%. `CN(C)C(=O)COC(=O)Cc1ccc(OC(=O)c2ccc(N=C(N)N)cc2)cc1`: the viability (% of control) was 104%. Next, `CCC(C)(Oc1ccc(C2(c3ccc(OC(C)(CC)C(=O)O)cc3)CCCCC2)cc1)C(=O)O` (stereo not given): 136%; `CC(C)CC(=O)N[C@H](C(=O)N[C@H](C(=O)N[C@@H](CC(C)C)[C@@H](O)CC(=O)N[C@@H](C)C(=O)N[C@@H](CC(C)C)[C@@H](O)CC(=O)O)C(C)C)C(C)C` (Isovaleryl-VV[Sta]A[Sta]-OH): 39.4%. Next, `O=C1CCc2ccc(OCCCCN3CCN(c4cccc(Cl)c4Cl)CC3)cc2N1`: 110%; `c1ccc2[nH]c(-c3cscn3)nc2c1`: 102%. In the case of `CC1=C(C(=O)O)N2C(=O)[C@@H](NC(=O)[C@H](N)C3=CCC=CC3)[C@H]2SC1` it was 99.4%.
